Env fusion inh – inhibitors of HIV Env-mediated cell fusion; HeLa-JRFL Env/CEM21 cell fusion, luciferase; inhibition, % at 12.3 µM; actives 1.1% (n = 360,000);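 active means mean replicate inhibition score of at least 50 and every replicate individually at or above 50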;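 further: 0% = plate neutral controls and 100% = maraviroc near 300 nM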
INS-1E GSIS act – GLuc luminescence reporter in INS-1E cells, primary screen for activators of glucose-dependent secretion of insulin; activation, % at 16.6 µM; INS-1E GLuc reporter insulin secretion, 2-3 h; actives 0.61% (n = 370,000);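 active means lowest replicate activation of at least 40%, so every replicate reaches that level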;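 further: 0% = median of neutral control wells and 100% = median of IBMX positive control wells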
EWS-Fli inh – EWS/Fli transcriptional activity inhibition | A673 NR0B1-luciferase reporter, viability-normalised | inhibition, % at 12.6 µM | actives 0.67% (n = 350,000);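 active means mean inhibition of at least 50% after viability correction, with every replicate also passing that limit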;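 further: firefly luciferase signal divided by Alamar Blue viability fluorescence both relative to DMSO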
PAX8 reporter – lowers PAX8-driven luciferase in RMG-I cells; inhibition, % at 12.6 µM; RMG-I TPO-luciferase reporter, SteadyGlo, 24 h; AID 652154; actives 1.2% (n = 360,000);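 active means mean replicate inhibition at least 60% with every replicate also reaching 60%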;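 further: luciferase light reporting Pax8 driven TPO promoter activity; plate controls were median of neutral control wells for no effect and mitoxantrone controls for full effect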
miR122 inh – miR-122 inhibition in Huh7 cells; AID 602342; actives 0.3% (n = 340,000); Huh7 miR-122 Renilla luciferase sensor, 48 h; neutral wells = 0, positive control = 100; activation (reporter increase), % at 12.5 µM;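 active means mean replicate activation score at least 90 and every replicate individually at or above 90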;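 further: higher luciferase means less miR-122 activity so hits act as miR-122 inhibitors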
Statin myotox sup – suppressors of simvastatin-induced myotoxicity in C2C12 myotubes | rescue of ATP level, % at 7.49 µM | ATP luminescence, 48 h; scaled: DMSO 0, geranylgeraniol control 100 | AID 602340 | actives 0.78% (n = 330,000);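 active means mean ATP rescue above about 67%, or every replicate alone reaching that limit, limit read from the data, passing the limit was not always enough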;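 further: myotubes were challenged with 10 µM simvastatin during compound exposure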
* = called active by the depositor; [ ] = remark or other dose. An excerpt weighted towards active compounds, which were near 3.1% of everything screened.

For CCC(Sc1nnc(C)s1)C(=O)Nc1nccs1 (stereo not drawn) the results were Env fusion inh -49, PAX8 reporter 0, miR122 inh 1 and Statin myotox sup -3.
Screening CCC(=O)c1cc2c(C)cc(=O)oc2c(C)c1OC(=O)C(C)C returned INS-1E GSIS act 6, EWS-Fli inh 1 and PAX8 reporter 72*.
C=CCN1C(=S)CC(c2ccccc2)=Nc2ccccc21 was read as Env fusion inh 92*, INS-1E GSIS act -2, EWS-Fli inh 14, PAX8 reporter 24 and Statin myotox sup -29.
Screening C[C@@H]1CN([C@@H](C)CO)C(=O)c2cc(NS(=O)(=O)c3cccs3)ccc2O[C@@H](C)CCCCO[C@@H]1CN(C)Cc1ccc(C(F)(F)F)cc1 returned Env fusion inh -2[16.7 µM], INS-1E GSIS act -11, EWS-Fli inh 5, PAX8 reporter inconclusive, miR122 inh 0[16.7 µM] and Statin myotox sup 116*.
COc1cc(C2N(C)CCC3(OCCO3)C2(C)C)cc(OC)c1OC (stereo not drawn) was read as Env fusion inh -30, INS-1E GSIS act 48*, PAX8 reporter -1 and miR122 inh 0.
Screening C[C@H](CO)N1C[C@H](C)[C@H](CN(C)C(=O)Cc2ccccc2)OCCCC[C@H](C)Oc2ccc(NS(=O)(=O)c3cn(C)cn3)cc2C1=O returned Env fusion inh 16[16.7 µM], INS-1E GSIS act -6, EWS-Fli inh -12, PAX8 reporter 3, miR122 inh 1[16.7 µM] and Statin myotox sup -4.
Cc1ccc(-c2nc3c(c(SCC(=O)N4CCCC4)n2)COC(C)(C)C3)cc1 was read as Env fusion inh 26, INS-1E GSIS act 44*, EWS-Fli inh 2, PAX8 reporter 14, miR122 inh -4 and Statin myotox sup -4.
`O=C(N/N=C/c1ccccc1)C(O)c1ccccc1` (stereo not drawn) gave Env fusion inh -3, INS-1E GSIS act 25, EWS-Fli inh 10, PAX8 reporter 37, miR122 inh 11 and Statin myotox sup 5.
Screening Cc1ccc(NC(=O)COC(=O)c2ccc(OC(F)F)cc2)cc1S(=O)(=O)N1CCCCC1 returned INS-1E GSIS act -5, EWS-Fli inh 3, PAX8 reporter -12 and Statin myotox sup 1.
`CCO[C@@H]1OC(C(=O)N2CCCCCCC2)=C[C@H](C)[C@H]1CCCO` gave Env fusion inh -2[16.7 µM], EWS-Fli inh 1 and PAX8 reporter 3.
`CN1CCN(C(=O)C[C@H]2CC[C@H]3[C@@H](COC[C@@H](O)CN3Cc3ccc4c(c3)OCO4)O2)CC1` gave INS-1E GSIS act 13, EWS-Fli inh 6, PAX8 reporter -3, miR122 inh 13[16.7 µM] and Statin myotox sup 8.
`C[C@H](NC(=O)C[C@H]1CC[C@@H](NC(=O)C2CCOCC2)[C@H](CO)O1)c1ccccc1` gave Env fusion inh -9[16.7 µM], INS-1E GSIS act 22, EWS-Fli inh -5, PAX8 reporter 6 and Statin myotox sup -1.
Screening Cc1cccc(C)c1NC(=O)N1CCN(c2nc3ccccc3s2)CC1 returned Env fusion inh 72*, miR122 inh -4 and Statin myotox sup 36.
`O=c1c2ccccc2sc2ccc(C#CC3(O)CCCCC3)cc12` gave Env fusion inh 15, EWS-Fli inh 89*, PAX8 reporter 69* and Statin myotox sup -51.
Cn1c(SCC(=O)NCc2ccc3c(c2)OCO3)nc2scc(-c3cccs3)c2c1=O was read as Env fusion inh 7, INS-1E GSIS act -17, PAX8 reporter 8 and miR122 inh 9.
Screening C[C@@H]1CCCCO[C@@H](CN(C)CC2CCCCC2)[C@@H](C)CN([C@H](C)CO)C(=O)c2cc(NC(=O)Nc3ccccc3)ccc2O1 returned Env fusion inh 8[16.7 µM], INS-1E GSIS act -8, EWS-Fli inh 3, PAX8 reporter -2 and miR122 inh 77[16.7 µM].
O=C(C[C@@H]1CC[C@H]2[C@@H](COC[C@H](O)CN2CC2CCOCC2)O1)NCC1CC1 was read as Env fusion inh 20[16.7 µM], INS-1E GSIS act -3, EWS-Fli inh -3, PAX8 reporter -5, miR122 inh 3[16.7 µM] and Statin myotox sup 5.
For COc1ccccc1C(=O)NNC(=S)NC(=O)c1sc2ccccc2c1Cl the results were Env fusion inh 10, INS-1E GSIS act -15 and PAX8 reporter 17.
For C[C@H]1CCCCO[C@H](CN(C)C(=O)Nc2cccc3ccccc23)[C@@H](C)CN([C@@H](C)CO)C(=O)c2cc(NC(=O)Cc3ccccc3)ccc2O1 the results were Env fusion inh 41[16.7 µM], INS-1E GSIS act -7, EWS-Fli inh 31, PAX8 reporter 45, miR122 inh -13[16.7 µM] and Statin myotox sup 28.

Source: PubChem
